Measurements: PubChem BioAssay (EPA / NIEHS)
The source made the active and inactive calls. Rule for the calls: active = hit-call score of the fitted dose curve at least 0.9, where 1 is the maximum; inactive = score below 0.9.

Assays:
[1] = ATG_E_Box_CIS: Attagene CIS-FACTORIAL HepG2 Assay for human Enhancer Box (E-box) (AID 2282936); conditions: HepG2 E-box cis-reporter transcription, actives raise or lower the signal
Procedure, shortened: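 Cells: HepG2 (human liver), transient MRTU transfection. Exposure 24 h. RNA → oligo(dT) RT → PCR → 6-FAM label → HpaI → CE. Activity fitted both directions relative to DMSO.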

[2] = ATG_M_61_CIS: Attagene CIS-FACTORIAL HepG2 Assay for M61 Transcription Factor (Internal Marker) (AID 2282937); conditions: HepG2 Attagene CIS-FACTORIAL M61 internal marker reporter; actives raise or lower the signal
Procedure, shortened: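 This endpoint serves as an internal background control within a multiplexed HepG2 cis-reporter panel. Cells are exposed for 24 h; reporter mRNA is amplified, fluorescently labelled and sized by capillary electrophoresis, with DMSO as negative control.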

[3] = ATG_M_19_CIS: Attagene CIS-FACTORIAL HepG2 Assay for M19 Transcription Factor (Internal Marker) (AID 2282939); conditions: HepG2 Attagene CIS-FACTORIAL M19 internal marker reporter; actives raise or lower the signal
Procedure, shortened: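 HepG2, MRTU transient transfection, 24 h dosing. Total RNA → RT-PCR → 6-FAM primer extension → HpaI digest → CE fluorescence. Bidirectional curve fit, DMSO negative control.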

[4] = ATG_Ets_CIS: Attagene CIS-FACTORIAL HepG2 Assay for human Erythroblast Transformation Specific (ETS) (AID 2282941); conditions: HepG2 ETS cis-reporter transcription, actives raise or lower the signal
Procedure, shortened: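 Steps: transfect HepG2 with multiple reporter units; treat compound 24 h; isolate RNA, DNase-treat, reverse-transcribe; PCR-amplify, label with 6-FAM, digest with HpaI; separate by capillary electrophoresis. Activity fitted both directions versus DMSO.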

[5] = biological target: Hepatocyte nuclear factor 3-beta (Homo sapiens) (UniProt Q9Y261); assay: ATG_FoxA2_CIS: Attagene CIS-FACTORIAL HepG2 Assay for human Forkhead box A2 (FOXA2) (AID 2282942); conditions: HepG2 cis-reporter transcription factor activity, 24 h; actives raise or lower the signal
Chain of Hepatocyte nuclear factor 3-beta (Homo sapiens) (Q9Y261 whole entry, looked up): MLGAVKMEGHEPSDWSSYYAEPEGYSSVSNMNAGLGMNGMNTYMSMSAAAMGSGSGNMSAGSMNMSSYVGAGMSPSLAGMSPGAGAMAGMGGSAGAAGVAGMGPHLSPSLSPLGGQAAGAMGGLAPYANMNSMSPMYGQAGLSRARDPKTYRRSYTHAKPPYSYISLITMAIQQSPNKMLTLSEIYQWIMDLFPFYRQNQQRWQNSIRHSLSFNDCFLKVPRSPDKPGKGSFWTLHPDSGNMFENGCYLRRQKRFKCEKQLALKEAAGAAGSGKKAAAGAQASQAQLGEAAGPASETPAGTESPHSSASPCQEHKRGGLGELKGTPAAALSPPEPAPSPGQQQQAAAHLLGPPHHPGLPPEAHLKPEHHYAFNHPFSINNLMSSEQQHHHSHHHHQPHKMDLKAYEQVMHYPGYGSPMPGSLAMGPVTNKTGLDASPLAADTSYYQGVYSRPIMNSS
Procedure, shortened: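 Cells: HepG2, transient multiplex reporter transfection. Exposure 24 h. Detection: reporter-specific RT-PCR, fluorescent labelling, restriction digest, capillary electrophoresis. Analysis: bidirectional curve fit, DMSO as negative control.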

[6] = ATG_FoxO_CIS: Attagene CIS-FACTORIAL HepG2 Assay for human Forkhead box O (FoxO) (AID 2282943); conditions: HepG2 Attagene cis-reporter, FoxO element, mRNA; actives raise or lower the signal
Procedure, shortened: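 Human hepatoma HepG2 cells carry transiently introduced reporter transcription units controlled by cis promoter elements. Chemical treatment lasted 24 h, and mRNA signal was compared with DMSO.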

[7] = ATG_GATA_CIS: Attagene CIS-FACTORIAL HepG2 Assay for human GATA Binding Protein (AID 2282944); conditions: HepG2 GATA cis-element reporter, Attagene multiplex mRNA; actives raise or lower the signal
Procedure, shortened: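 Cells: HepG2, transiently transfected with cis-regulated reporter transcription units. Exposure: 24 h. Detection: RT-PCR plus capillary electrophoresis of FAM-labeled fragments. Analysis: bidirectional, DMSO as baseline.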

[8] = ATG_EGR_CIS: Attagene CIS-FACTORIAL HepG2 Assay for human Early Growth Response 1 (EGR1) (AID 2282938); conditions: HepG2 Attagene CIS-FACTORIAL EGR reporter mRNA; actives raise or lower the signal
Procedure, shortened: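 HepG2, transient MRTU transfection (cis promoters), 24 h compound. RNA → RT (oligo-dT) → PCR → 6-FAM labelling → HpaI cut → CE fluorescence. Bidirectional fit, DMSO baseline.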

[9] = ATG_ERE_CIS: Attagene CIS-FACTORIAL HepG2 Assay for Estrogen Response Element (ERE) (AID 2282940); conditions: HepG2 ERE cis-reporter, Attagene RNA transcript; actives raise or lower the signal
Procedure, shortened: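 After a 24 h chemical treatment, RNA from reporter-transfected HepG2 cells is reverse-transcribed, PCR-amplified and fluorescently labelled. Fragments separated by capillary electrophoresis give reporter signal; DMSO serves as negative control.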

Compound	outcome [1]	outcome [2]	outcome [3]	outcome [4]	outcome [5]	outcome [6]	outcome [7]	outcome [8]	outcome [9]	AC50 [9]	AC50 [8]	AC50 [5]	AC50 [6]
CCCCCCCCCO	inactive	inactive	inactive	inactive	inactive	inactive	inactive	–	–	–	–	–	–
CCCC(O)C(CC)CO (stereo not drawn)	inactive	inactive	inactive	inactive	inactive	inactive	inactive	inactive	inactive	–	–	–	–
CC(C)C(=O)OCC=Cc1ccccc1	inactive	inactive	inactive	inactive	–	inactive	inactive	inactive	inactive	–	–	–	–
Nc1cc([N+](=O)[O-])ccc1C(=O)O	inactive	inactive	inactive	inactive	inactive	inactive	inactive	inactive	inactive	–	–	–	–
CC(=O)CCC(=O)O	inactive	inactive	inactive	inactive	inactive	inactive	inactive	–	inactive	–	–	–	–
CC(C)(C)c1ccc(S)cc1	–	inactive	inactive	inactive	inactive	inactive	inactive	inactive	inactive	–	–	–	–
CC1=CC[C@@H]2C[C@H]1C2(C)C	inactive	inactive	–	inactive	inactive	inactive	inactive	inactive	inactive	–	–	–	–
CC/C=C\CCCCO	inactive	inactive	–	inactive	inactive	inactive	inactive	inactive	–	–	–	–	–
CCCCCCCCCCO[C@@H]1O[C@H](CO)[C@@H](O)[C@H](O)[C@H]1O	inactive	inactive	inactive	inactive	–	inactive	inactive	inactive	–	–	–	–	–
C=CC(C)CCCC(C)(C)O (stereo not drawn)	inactive	inactive	–	inactive	inactive	inactive	inactive	inactive	inactive	–	–	–	–
O=C(OCc1ccccc1)c1ccccc1O	inactive	inactive	inactive	inactive	–	inactive	inactive	inactive	–	76.3 µM (active)	–	–	–
CC(C)N(c1ccccc1)C(C)C	inactive	inactive	inactive	inactive	inactive	inactive	inactive	inactive	inactive	–	–	–	–
N#CCCNCCC#N	inactive	inactive	inactive	inactive	inactive	inactive	inactive	inactive	–	–	–	–	–
NC(N)=S	inactive	inactive	inactive	inactive	inactive	inactive	inactive	inactive	inactive	–	–	–	–
NC(=O)NC(N)=O	–	inactive	inactive	inactive	inactive	inactive	inactive	inactive	inactive	–	–	–	–
CCCCCCCCOC(=O)c1ccc(O)cc1	–	inactive	inactive	inactive	inactive	inactive	inactive	–	–	5.12 µM (active)	–	–	–

Compound	outcome [1]	outcome [2]	outcome [3]	outcome [4]	outcome [5]	outcome [6]	outcome [7]	outcome [8]	outcome [9]	AC50 [9]	AC50 [8]	AC50 [5]	AC50 [6]
CC1COC(=O)O1 (stereo not drawn)	–	inactive	–	inactive	inactive	inactive	inactive	inactive	–	–	–	–	–
CCC=C(C)C=O	inactive	inactive	–	inactive	inactive	inactive	inactive	inactive	–	27.4 µM (active)	–	–	–
CC(=O)CC(=O)N(C)C	inactive	inactive	inactive	inactive	inactive	inactive	inactive	–	inactive	–	–	–	–
CC1(C)CC(=O)CC(C)(C)N1	inactive	inactive	inactive	inactive	inactive	inactive	inactive	inactive	–	–	–	–	–
COC(=O)c1ccc(C(=O)OC)cc1	inactive	inactive	inactive	inactive	inactive	inactive	inactive	–	inactive	–	–	–	–
CCCCC/C=C\C=C\C(=O)OCC	–	inactive	inactive	inactive	–	inactive	inactive	–	inactive	–	58.3 µM (active)	71.5 µM (active)	–
CC12CCC(C1)C(C)(C)C2O (stereo not drawn)	–	inactive	–	inactive	–	inactive	inactive	inactive	inactive	–	–	–	–
CN(C)C(=O)Nc1ccccc1	inactive	inactive	inactive	inactive	–	inactive	inactive	inactive	–	–	–	–	–
CC(C)Cc1ccccc1	inactive	inactive	–	inactive	inactive	inactive	inactive	inactive	inactive	–	–	–	–
CCC(C)(C)C1CCC(=O)CC1	inactive	inactive	inactive	inactive	inactive	inactive	inactive	inactive	–	16.7 µM (active)	–	–	–
Cc1ccccc1S	inactive	inactive	inactive	inactive	–	–	inactive	inactive	–	20.5 µM (active)	–	–	134 µM (active)
Brc1cc(Br)cc(Br)c1	inactive	inactive	inactive	inactive	inactive	inactive	inactive	inactive	inactive	–	–	–	–
CCOc1ccc(NC(C)=O)cc1	inactive	inactive	inactive	inactive	inactive	inactive	inactive	–	inactive	–	–	–	–
CCOC(=O)CCCCCCCCC(=O)OCC	inactive	inactive	inactive	inactive	–	inactive	inactive	inactive	inactive	–	–	–	–
[Na+]	inactive	inactive	inactive	inactive	inactive	inactive	inactive	–	inactive	–	–	–	–
NC(N)=NC(N)=NCCc1ccccc1	inactive	inactive	inactive	inactive	inactive	inactive	inactive	inactive	–	–	–	–	–
